# Bioassay records deposited in PubChem by National Center for Advancing Translational Sciences (NCATS).
# a7 integrin act: activates integrin-mediated alleviation for muscular dystrophy; alpha7betagal myoblasts, beta-gal FDG fluorescence, 48 h; 350,000 tested, 0.064% active; Potency, µM (titrated, usually from 38.3 µM), for the others: top-dose activation, most hits filed as activators;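 further: potency means the concentration at half of the fitted maximal effect; 100% = response of the positive control SU9516; nearly all actives have a fitted effect of over 60% in size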
#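 alpha7betagal+/- myoblasts (passage 13, 250/well) treated 48 h at 37C with compounds at 1:260 dilution of DMSO stock. Lysed, then beta-galactosidase activity read as FDG fluorescence (ex 480/em 540) after 30 min, with pre-read for autofluorescence.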
# Nrf2 ARE act: Nrf2 pathway activation; AREc32 ARE-luciferase reporter (MCF7-derived line), luminescence, 24 h; Potency, µM (highest dose often 46.1 µM), for the others: at the top dose activation, most hits filed as activators; 410,000 tested, 0.31% active; further: potency means the concentration at half of the fitted maximal effect; % of control where 0% means no effect; nearly all actives have a fitted effect of over 65% in size
#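 Steps: seed AREc32_Fluc cells (1000/well, 5% FBS OPTI-MEM); incubate overnight at 37 deg C; add 23 nL compound; incubate 24 hr; add Steady-Glo; hold 30 min RT; read luminescence.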
# 12-LOX inh: ALOX12 (human) lipoxygenase inhibition. 580,000 tested, 1.1% active. P18054. Potency, µM (highest dose often 108 µM), without a hit: top-dose activity change, negative = inhibition, actives largely listed as inhibitors. purified 12hLO, xylenol orange hydroperoxide absorbance; further: potency means the concentration at half of the fitted maximal effect; on the % scale 0 is the no-effect control and ±100 the full control effect
# Target sequence (P18054 whole entry, looked up): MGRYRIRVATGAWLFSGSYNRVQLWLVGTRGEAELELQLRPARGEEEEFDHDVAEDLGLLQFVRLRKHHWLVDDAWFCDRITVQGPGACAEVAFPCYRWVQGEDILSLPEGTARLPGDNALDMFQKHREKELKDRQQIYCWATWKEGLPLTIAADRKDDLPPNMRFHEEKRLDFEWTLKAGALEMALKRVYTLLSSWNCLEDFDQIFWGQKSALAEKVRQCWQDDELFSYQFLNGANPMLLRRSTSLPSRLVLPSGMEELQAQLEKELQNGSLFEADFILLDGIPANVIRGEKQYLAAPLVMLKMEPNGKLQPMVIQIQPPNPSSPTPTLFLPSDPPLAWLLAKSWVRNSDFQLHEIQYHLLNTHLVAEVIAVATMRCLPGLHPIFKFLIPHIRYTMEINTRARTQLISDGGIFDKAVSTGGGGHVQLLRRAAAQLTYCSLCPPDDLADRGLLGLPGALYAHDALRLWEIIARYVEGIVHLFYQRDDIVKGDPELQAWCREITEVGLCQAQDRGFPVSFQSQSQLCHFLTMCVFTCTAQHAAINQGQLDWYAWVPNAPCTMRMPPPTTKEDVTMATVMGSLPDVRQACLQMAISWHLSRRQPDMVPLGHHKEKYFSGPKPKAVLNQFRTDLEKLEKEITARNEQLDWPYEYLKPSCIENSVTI
#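 Purified human 12hLO (150 nM final) in 25 mM Hepes, 0.01% Triton X-100, pH 7.0 was preincubated 15 min at room temperature with compound. Then 40 uM arachidonic acid was added, 30 min. Hydroperoxide was read by Fe-XO absorbance ratio 573/405 nm.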
# IL-2 act: activates IL-2 in a cell-based reporter assay; 360,000 tested, 0.065% active; IL-2 activation reporter assay, cell-based qHTS; stimulated with anti-CD3/CD4/CD28 beads; in transgenic mouse T cells; activation, % (series mostly up to about 46 µM); AID 652025; in the data active means activation above about 50%; inconclusive means mostly about 30% to 49%; further: 0% is about no effect
#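 Using fluorescent plate cytometry, EGFP and DsRed are detected in transgenic mouse T cells stimulated 18 h at 37 degrees C with antibody-coated beads after 60 min compound pretreatment.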
# uPA generation: inhibitors of cell surface uPA generation | cell surface uPA generation assay, qHTS | Potency, µM (series often up to 38.3 µM), inactives show at the top dose activity change, negative = inhibition, hits mostly inhibitors | 330,000 tested, 0.31% active | AID 540303; active means well fitted inhibition curve with a large enough effect; inconclusive means small, poorly fitted or top-dose-only effect; inactive means no such curve, though single readings can be large or run the other way; tested in mouse RAW 264.7 cells; further: potency means the concentration at half of the fitted maximal effect; on the % scale 0 is the no-effect control and ±100 the full control effect; nearly all actives have a fitted effect of over 55% in size
# The depositor's hits bear a star; i = inactive; ? = inconclusive; nt = not tested or not shown; ! = not active in a repeat; [ ] = another dose, or the depositor's remark. Shown are actives, neighbours in structure and some others; about 1.5% of the full set was active somewhere. Unless noted, the call rests on the fitted dose curve; in most records, active means well fitted curve in the direction sought with a large enough effect; inconclusive means small, poorly fitted or top-dose-only effect, or another doubt; inactive means no such curve, though single readings can be large; an effect the other way counts as inactive or inconclusive.
SMILES,a7 integrin act,Nrf2 ARE act,12-LOX inh,IL-2 act,uPA generation
OC1C2(c3ccccc3)CN3CN(C2)CC1(c1ccccc1)C3 (stereo not drawn),nt,nt,39%,nt,nt
COc1ccc([C@H]2CC(=O)C=C(c3c(OC)cccc3OC)C2)cc1,-15%,3%,-3%,1,2.2µM*
O=C(Nc1ccccc1)N1C[C@@H]2C[C@H](C1)c1c(-c3ccccc3F)ccc(=O)n1C2,nt,nt,7%[176 µM],nt,nt
C/C(=C\c1ccc2c(c1)OCO2)[N+](=O)[O-],nt,nt,14µM*,nt,nt
C=C[C@H]1CN2CC[C@H]1C[C@@H]2CNCc1ccc(OC(F)(F)F)cc1,nt,nt,2%[176 µM],nt,nt
Cc1nc(-c2cccs2)cc([C@H]2CN3CC[C@H]2C[C@@H]3CNC(=O)Nc2cccc(C(F)(F)F)c2)n1,nt,nt,-6%,nt,nt
Cc1ccc(NC(=O)N(Cc2ccc3c(c2)OCO3)C2CCN(Cc3ccccc3)CC2)cc1Cl,nt,0%,45µM*,nt,nt
CCN(CC)c1ccc(N=Cc2c(O)n(Cc3ccco3)c(=O)[nH]c2=O)cc1,-25%,3%,?,84*,4%
Cc1[nH]nc2c1C(c1ccc(OCC(N)=O)cc1)SCC(=O)N2 (stereo not drawn),nt,nt,4%,nt,nt
FC(F)Sc1ccc(NC(=S)NC(c2ccccc2)c2ccccc2)cc1,-73%,-3%,40µM*,-1,?
Cc1ccc(C(C#N)=Cc2ccc3c(c2)OCO3)cc1,-45%,0%,-25%,-3,nt
CC(C)c1ccc(NC(=O)N2C[C@H]3C[C@@H](C2)c2cccc(=O)n2C3)cc1,21%,0%,28%,0,2%
Cc1ccc(C(=O)N2[C@H]3CC[C@@H]2c2cnc(-c4ccc(F)cc4)nc2C3)cn1,nt,nt,40µM*,nt,nt
COc1ccc2c(c[n+](C)c3c4cc5c(cc4ccc23)OCO5)c1OC,nt,nt,9.7µM*!,nt,nt
Cn1cc(NC(=O)CCl)cn1,-62%,?,-5%,11,-9%
CC(C)C(=O)N1[C@H]2CC[C@@H]1c1cnc(-c3ccc(F)cc3)nc1C2,nt,nt,17%,nt,nt
Cc1[nH]c2ccc(OCc3ccccc3)cc2c1CCN,-2%,0%,-25%,0,-10%
O=C(O)CSCC(=O)N1C[C@@H]2C[C@H](C1)c1c(-c3ccccc3F)ccc(=O)n1C2,nt,nt,63%[176 µM],nt,nt
Cc1ccc(/C=C2/C(=O)NC(=O)N(Cc3ccc(F)cc3)C2=O)o1,nt,nt,9%,nt,nt
COc1ccc2[nH]c(C)c(CCNCc3cn(C)c4ccccc34)c2c1,-61%,0%,5.6µM*,-4,5%
C=CCN1C(=O)/C(=C\c2ccc(N3CCOCC3)o2)C(=O)NC1=S,-11%,2%,?,1,-3%
CN1C(=O)/C(=C/c2ccc(Cl)s2)C(=O)NC1=S,0%,0%,4.5µM*,0,0%
NC(=O)OCCCc1ccccc1,nt,0%,36%,0,-5%
O=[N+]([O-])c1cnc(N2CC3CCC(C2)N3CC(F)(F)F)nc1,nt,nt,2%[6.33 µM],nt,nt
NC1(C(=O)O)CCCc2ccc(N(CCCl)CCCl)cc21 (stereo not drawn),0%,0%,-13%,0,-9%
SMILES,a7 integrin act,Nrf2 ARE act,12-LOX inh,IL-2 act,uPA generation
COc1ccccc1NC(=O)Nc1ccc2n(c1=O)C[C@H]1C[C@@H]2CN(C2CCOCC2)C1,nt,nt,13µM*,nt,nt
CC(C)NC(=O)N1C[C@@H]2C[C@H](C1)c1ccc(C3CCCCC3)c(=O)n1C2,nt,nt,32µM*,nt,nt
C[N+]12CCC(CC1)C(=C(c1ccccc1)c1ccccc1)C2,-14%,-1%,35µM*,-1,-14%
CC1CCN(C(CC(=O)c2ccccc2)C(=O)c2ccccc2)CC1 (stereo not drawn),-35%,1%,8.9µM*,-1,-12%
O=C(N/N=C/c1c(O)n(CCC2=CCCCC2)c(=S)[nH]c1=O)c1ccccc1,20%,3%,28µM*,-1,1%
C[N+]1(C)[C@@H]2CC[C@H]1CC(OC(=O)[C@@H](CO)c1ccccc1)C2 (stereo partly drawn),-18%,0%,18µM*,-1,5%
COC(=O)C1=C(c2cccc(OCc3ccccc3)c2)C[C@@H]2CC[C@H]1N2C(=O)NCc1ccccc1,-10%,4%,1%,-3,?
CN1Cc2ccccc2-n2ccnc2C12CCN(C(=O)c1ccc(F)cc1)CC2,nt,nt,31%,nt,nt
O=C(N/N=C/c1c(O)n(CCC2=CCCCC2)c(=O)[nH]c1=O)c1ccccc1,21%,8%,?,0,0%
COc1cc([N+](=O)[O-])c2nc(C)ccc2c1[N+](=O)[O-],-52%,18µM*,-6%,0,-8%
